# aSyn 5UTR act – Activators working through SNCA 5'UTR binding (MLPCN); alpha-synuclein 5'UTR reporter, activators screen; activity score, % (tested at 7.5 µM), hits read low; 7.1% of 300,000 active; AID 1814; in the data active means activity score below about -60%
# The depositor's hits bear a star. These entries were drawn from the full list.
SMILES,aSyn 5UTR act
CCOc1ccc(NC(c2ccccn2)c2oc(CO)cc(=O)c2O)cc1 (stereo not given),-104*
CCC(=O)NC(=S)Nc1ccc(-c2nc3ccc(C)cc3s2)cc1,-238*
N#Cc1nc(/C=C/c2ccccc2)oc1NCCCN1CCOCC1,-82*
O=C(c1ccco1)N1CCN(c2ccc(F)cc2)CC1,-79*
Cc1ccc(-n2ncc3c(NCc4cccnc4)ncnc32)cc1C,-90*
Nc1[nH]nc2c1NN(c1ccc(Cl)cc1Cl)N2,-140*
Cc1ccc(N=Nc2c(C)[nH]n(C(N)=S)c2=O)cc1C,-258*
Cc1cccc(N/N=C2/COC(C)(C)CC2=O)c1,-101*
CSc1nc2ccc(NC(=O)c3cc4ccccc4o3)cc2s1,-126*
O=c1[nH]c(/C=C/c2ccccc2Cl)nc2ccccc12,-265*
NNC(=O)c1oc2nc(-c3ccco3)cc(-c3ccco3)c2c1N,-62*
Cc1ccc(C)c(NC(=O)c2cc(-c3ccccc3O)n[nH]2)c1,-198*
Cc1nn(Cc2ccccc2)c(Cl)c1C(=O)NCCc1ccccc1,-135*
Fc1ccc(-n2nnc(-c3ncc[nH]3)n2)cc1,-126*
COc1ccc(-c2csc(NC(=O)c3ccc(C(C)(C)C)cc3)c2C(=O)O)cc1,43
C=CCn1cccc(C(=O)Nc2ccc(C)c(C)c2)c1=O,-124*
Cc1ccc(NC(=O)c2ccccc2)cc1OC(=O)c1ccccc1,-109*
CN(C(=O)OC(C)(C)C)c1ccc(-c2nc3ccccc3s2)cc1,104
Cc1ccc(Nc2cccccc2=O)cc1,-101*
CCn1cnc2cc(NCc3ccc(Br)cc3)ccc21,-140*
CC(=O)c1ccc(OCc2cc(=O)n3ccsc3n2)cc1,-95*
O=C(Nc1nc2ccc(F)cc2s1)c1ccccn1,102
Cc1cccn2c1nc(=S)n2C(=O)c1ccco1,-265*
CC1CC1C(=O)OCC(=O)Nc1ccc(N=Nc2ccccc2)cc1 (stereo not given),-107*
N#C/C(=C\c1ccc(N2CCOCC2)o1)C(=O)Nc1ccc(O)cc1,-101*
SMILES,aSyn 5UTR act
COC(=O)[C@@H]1Cc2c([nH]c3ccccc23)C(C)(C)N1C(=O)CCl,61
Cc1ccc(-c2cc(N)n(-c3ccc(C)cc3)n2)cc1,-124*
Cc1ccc(-c2cc(C(=O)N3CCN(c4ccc(F)cc4)CC3)c3ccccc3n2)o1,-96*
Cn1cc(-c2nnc(-c3ccccc3)o2)c2ccccc21,-64*
COCCNC(=O)c1ccc2c3n(nc2c1)-c1ccc(Cl)cc1CO3,-164*
COC(=O)c1sccc1N/N=C/c1ccc(OC)c(OC)c1OC,-140*
CC(C)(C)OC(=O)N/N=C\c1ccc(OC(=O)c2cccs2)cc1,-91*
O=C(Nc1ccc(C(F)(F)F)cc1)c1ccc2ncsc2c1,-167*
O=C(Nc1ccc2ncccc2c1)c1cccc(Br)c1,-375*
CC(=O)Nc1ccc(NC(=S)NC(=O)c2cc3ccccc3o2)cc1,-71*
COCCNc1nnc(SC(C)C(=O)Nc2ccc(-c3nc4ccc(C)cc4s3)cc2)s1 (stereo not given),-79*
Clc1ccc(/C=C/c2nc3ccccc3[nH]2)cc1,61

# Source: PubChem BioAssay
